Mcl-1 Bim block – inhibitors of Bim-Mcl-1 interaction, human; Bead-based flow cytometry, Bim peptide-Mcl-1 binding; inhibition, % at 10 µM; 190,000 tested, 0.1% active; Q07820; in the data active = inhibition above about 40%;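 also: 0% = no compound tracer wells and 100% = peptide blocker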
Target sequence (Q07820 whole entry, looked up): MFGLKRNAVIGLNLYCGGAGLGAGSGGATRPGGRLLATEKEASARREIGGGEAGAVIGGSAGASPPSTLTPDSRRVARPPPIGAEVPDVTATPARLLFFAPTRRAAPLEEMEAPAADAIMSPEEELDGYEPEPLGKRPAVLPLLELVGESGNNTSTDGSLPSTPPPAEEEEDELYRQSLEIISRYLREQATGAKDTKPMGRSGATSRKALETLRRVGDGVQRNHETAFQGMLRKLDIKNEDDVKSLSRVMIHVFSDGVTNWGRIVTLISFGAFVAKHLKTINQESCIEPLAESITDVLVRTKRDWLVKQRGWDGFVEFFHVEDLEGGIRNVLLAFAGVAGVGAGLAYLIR
Mcl1 Bid PPI – disrupts binding of human Mcl-1 to Bid peptide; Q07820; TR-FRET Mcl-1/Bid-Dy647 peptide binding, 1536-well; inhibition, % at 21.7 µM; 220,000 tested, 0.97% active; AID 1021;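 active = compounds that cut the binding signal by more than half at the single screening dose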;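 also: His-tagged Mcl-1 with europium anti-His antibody binding Bid BH3 peptide; 0% = Mcl-1 plus peptide wells and 100% = peptide-only wells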
eIF4E-4G inh – inhibitors of eIF4E and eIF4G interaction in translation initiation; 220,000 tested, 0.37% active; inhibition, % at 21.7 µM; TR-FRET eIF4E-eIF4GI(517-606) binding, 2 h; P63073+Q04637;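 also: 0% = full FRET control wells and 100% = background wells lacking eIF4GI fragment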
Mcl1 Noxa PPI – disrupts binding of human Mcl-1 to Noxa peptide; Q07820; TR-FRET Mcl-1/Noxa peptide binding, 2 h; inhibition, % at 21.7 µM; 220,000 tested, 1.5% active;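 active = compounds that cut the protein-peptide binding signal by more than 50% relative to plate controls in a single-dose test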;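 also: His-tagged Mcl-1 with rhodamine Noxa BH3 peptide and terbium anti-His antibody; 0% = Mcl-1 plus Noxa peptide wells and 100% = peptide-only wells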
14-3-3 Bad PPI – disrupts binding of bovine 14-3-3 zeta to phospho-Bad peptide. inhibition, % at 21.7 µM. 220,000 tested, 0.71% active. AID 781. P63103. TR-FRET 14-3-3zeta/Dy647-pBad peptide displacement, 1 h;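 active = inhibition above about 70%, limit read from the data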;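 also: 0% = full 14-3-3 plus peptide FRET controls and 100% = background without 14-3-3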
Target sequence (P63103 whole entry, looked up): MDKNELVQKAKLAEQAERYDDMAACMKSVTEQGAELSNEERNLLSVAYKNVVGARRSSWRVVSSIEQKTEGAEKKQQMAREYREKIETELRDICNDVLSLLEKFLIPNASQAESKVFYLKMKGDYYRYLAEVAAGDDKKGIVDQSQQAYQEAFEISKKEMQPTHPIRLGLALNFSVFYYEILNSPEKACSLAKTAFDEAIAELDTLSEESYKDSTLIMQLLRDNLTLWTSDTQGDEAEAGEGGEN
NCF1 inh – inhibitors of human p47phox binding. P14598. p47phox/p22phox peptide binding, fluorescence polarization, 2 h. inhibition, % at 24.7 µM. 220,000 tested, 0.53% active. AID 1274;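 also: 0% = p47phox with labelled peptide and 100% = labelled peptide alone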
An asterisk follows results filed as active; · = no result given; + = active, no number; [ ] = another dose, or the depositor's remark. The list is not random: actives were taken first. Their share in the collection is about 3.3%.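 The calls were made as follows, unless noted: active = inhibition above about 30% (limit read from the data); inactive = the rest.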

SMILES	Mcl-1 Bim block	Mcl1 Bid PPI	eIF4E-4G inh	Mcl1 Noxa PPI	14-3-3 Bad PPI	NCF1 inh
O=C(CSc1nnc(-c2ccco2)o1)c1ccccc1Cl	0	-31	0	20	8	-10
Cc1ccc(Nc2nc(N)[nH]c(=O)c2N=O)cc1	·	-8	-2	26	5	-9
Cc1ccc(-c2nnn(CC(=O)N(c3cnc4ccccc4c3)C(C(=O)NC3CCCC3)c3ccncc3)n2)o1 (centres undefined)	-2	21	4	1	38	25
COc1ccc2c(=O)c3c(=O)n(CCc4ccccc4)c(C(C)C)nc3oc2c1	·	77*	9	10	16	-9
CCOC(=O)C1=C(C)N(c2ccc(C)cc2)C(=O)/C1=C\c1ccc(O)c(OC)c1	·	-164	3	39	26	-13
COc1ccc(OC)c(/C=N/NC(=O)c2cc(-c3ccc(C)o3)nc3ccccc23)c1	-4	-32	2	11	-1	+
Cc1c(Cl)cccc1Nc1nc(N)nc(CN2CCc3ccccc3C2)n1	0	-3	9	20	3	-9
N=C1CCC(=N)c2c1c(O)c1ccccc1c2O	·	-15	16	76*	46	125*
O=C(O)C(O)Cc1c[nH]c2ccccc12 (centres undefined)	-3	1	-2	25	3	-2
Cc1ccc(-n2cccc2/C=C2\C(=N)N3N=C(c4ccco4)SC3=NC2=O)cc1	-3	79*	56*	94*	74*	-81
Cc1cc(N2CCC(C)CC2)nc(NCc2ccccc2)n1	-1	2	-1	18	-3	2
CN(Cc1cnn(C)c1)Cc1nc(Cc2ccccc2Cl)no1	0	-2	-6	4	-8	43*
O=C(NC1CCCCCCC1)C1CCN(S(=O)(=O)N2CCCC2)CC1	-2	-28	58*	7	-6	-2
COc1cc(CN2CCN(C(=O)CC(C)C)CC2)cc(OC)c1OC	-4	27	23	13	80*	0
COc1cc2c(cc1OC)CN(CC(=O)Nc1ccc(C#N)cc1)CC2	5	98*	4	6	-17	-21
Cc1cccc(N2CCN(c3ccc(NC(=O)/C=C(/C(=O)O)c4ccccc4)cc3)CC2)c1	-2	-10	14	52*	19	10
Cc1ccc(-c2noc(-c3ccccc3C(=O)N3CCN(C)CC3)n2)cc1	-3	71*	1	6	-5	-2
O=C(CSc1n[nH]c(=O)[nH]c1=O)Nc1ccc2c(c1)C(=O)c1ccccc1C2=O	·	61*	18	101*	46	1
CC(=O)c1c(C(=O)O)c2ccccc2[nH]c1=O	·	-7	92*	3	5	-14
Nc1nc(N)c(N=Nc2ccc(C(=O)O)cc2)c(N)n1	·	-6	9	6	3	-9
O=C(O)/C(=C/c1ccco1)NC(=O)c1ccccc1	-1	-29	10	24	0	-3
C=CCSc1nc(C)cc(C(=O)OCC)c1C#N	·	-21	3	1	-6	-3
O=C(COc1ccc(Cl)cc1Cl)Nc1c(-c2cccs2)nc2ccccn12	27	24	-13	52*	51	-17
O=S1(=O)N=C(Nc2ccc(N3CCOCC3)cc2)c2ccccc21	-2	-26	-3	24	9	-11
CC1=NOC(=O)/C1=C\c1ccc(-c2cc(Cl)ccc2Cl)o1	-3	41	-12	53*	16	-5
SMILES	Mcl-1 Bim block	Mcl1 Bid PPI	eIF4E-4G inh	Mcl1 Noxa PPI	14-3-3 Bad PPI	NCF1 inh
CC(C)(C)C1=CC=C(C(C)(C)C)C(=O)C1=O	·	17	3	89*	9	3
COC(=O)c1scc(C)c1NS(=O)(=O)c1ccc(NC(C)=O)cc1	·	9	1	-6	10	-2
O=c1ccc2cc3c([nH]c4ccc(Br)cc43)oc-2c1O	24	13	14	94*	6	-36
CCN(CC)c1ccc(NC(=O)Cn2c(C(C)NC(=O)c3ccc(C)cc3)nc3ccccc32)cc1 (centres undefined)	4	90*	19	32	95*	·
COc1cc2c(cc1OC)C(C(=O)N1CCCCC1)C(c1ccccc1F)N(C)C2=O (centres undefined)	-2	-4	-2	21	28	-2
Cc1cc2cc(CNC(=O)c3ccc(Br)o3)ccc2n1C	·	-81	-15	59*	7	14
O=C(COc1ncnc2ccccc12)c1ccc(Cl)cc1	-3	-30	5	6	3	-4
Cc1cccc(-n2cc(-c3ccccc3)c3c(NN4CCOCC4)ncnc32)c1	1	-20	6	26	-1	-5
Cc1ccc(S(=O)(=O)N2CCN(Cc3ccccc3C(F)(F)F)CC2)cc1	-4	35	10	0	82*	-8
CCC(CCC(=O)NNC(=O)Cc1ccc([N+](=O)[O-])cc1)C(=O)O (centres undefined)	·	-17	-2	22	-6	-2
COc1ccc(CC(=O)Nc2ccc(-c3nnc(-c4ccccc4)o3)cc2)cc1OC	0	-43	33*	10	55	-13
CCCC(=O)c1ccc(N2CCN(C(=O)OCC)CC2)c(F)c1	-1	-5	9	-4	77*	-5
COc1ccc(CN2C(=O)c3cccnc3C2Nc2ccc(C)cc2)cc1 (centres undefined)	0	12	-2	20	28	-17
COc1ccccc1Cc1nc2ccccc2n1S(=O)(=O)c1ccc(Cl)cc1	0	59*	22	0	15	-4
COc1ccc(OCC(=O)N/N=c2\oc3c(OC)cccc3cc2C(N)=O)cc1	-6	-121	7	2	1	4
O=C1CC(c2ccco2)CC(O)=C1C=NCCN1CCN(C(=S)Nc2ccccc2)CC1 (centres undefined)	·	-50	1	51*	-7	-2
COc1cccc(-n2c(C)cc(/C=C3/C(=N)N4C(=NC3=O)SN=C4S(C)(=O)=O)c2C)c1	2	-17	8	32	-19	-49
COc1ccc(CC(=O)Nc2ccc(OC)nc2)cc1	1	-45	4	3	-4	2
O=C(CNC(=O)c1cccs1)NCC(=O)OCc1ccccc1Br	-2	3	0	15	-1	6
COc1ccc(N2C(C)=CS/C2=C(/C#N)c2nnc(N3CCOCC3)n2-c2ccccc2)cc1	-2	16	1	25	84*	1
O=C(Nc1nnc(-c2ccc3c(c2)CCCC3)o1)c1ccccc1	3	-34	3	-73	4	-24
COc1cc(/C=N/NC(=O)C(Cc2c[nH]c3ccccc23)NC(=O)OCC(C)C)cc([N+](=O)[O-])c1O (centres undefined)	-2	-41	1	52*	2	-1

Screens from PubChem BioAssay.
